One may read the inhibition as the change of the read-out against control, counted positive when it falls. Broadly, the IC50 is the concentration at which inhibition is half-maximal.

The values that follow come from PubChem BioAssay.

Each structure is given as a SMILES string. The list shows a part of the results. Active and inactive are the calls of the source.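 Rule for the calls, unless noted: active = signal rise of 40% or more at 20 µM, treated as a fluorescence artifact; inactive = the rest.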

A short description of assay [1]: Apaf-1 inhibitors, single-dose retest, confirmation, biochemical, fluorescence, DEVD-Rh110, 20 µM (AID 504614;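 active = mean inhibition of at least 40% at 20 µM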;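 note: plate controls were DMSO wells for no effect and DEVD-CHO caspase inhibitor control wells for full effect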). As to conditions: reconstituted apoptosome, caspase-3 DEVD-Rh110 fluorescence; at 20 µM; stronger effect = higher value.
Assay [2] is described as follows: Rh110 fluorescence interference by putative Apaf-1 inhibitors, confirmation, artefact control for Apaf-1 inhibitor project, biochemical, 20 µM (AID 504615). Particulars: quenched caspase reaction, at 20 µM, stronger effect = higher value.
A short description of assay [3]: fluorescence interference of Apaf-1 inhibitor hits, dose response, artefact control for Apaf-1 inhibitor project (AID 588538; call rule not given here). Particulars: fluorescence interference counterscreen, Apaf-1 assay format. For orientation: A counterscreen serves to expose hits that act by an unwanted route or on another target.
The nature of assay [4]: inhibition of Brca1/Bard1 split-luciferase complementation, confirmation, counter-screen for Mdm2/MdmX interaction inhibitor project, luminescence, single concentration (AID 504668; call rule not given here). Particulars: Brca1/Bard1 bimolecular luciferase complementation counterscreen, at 8 µM, stronger effect = higher value.
For assay [5], the target named is COP9 signalosome complex subunit 5 (Homo sapiens) (UniProt Q92905). Description: Csn5 deneddylation inhibitors, confirmation, biochemical, fluorescence polarization, single concentration, SCF-Nedd8OG substrate (AID 720654; in the data active = inhibition above about 50%;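 note: 0% = DMSO with enzyme and 100% = no enzyme wells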). Particulars: Csn5 deneddylation of SCF-Nedd8OG, 90 min, at 16.6 µM, stronger effect = higher value. Background: In fluorescence polarisation assays a small probe gives low polarisation when free and higher when bound to something large.
Chain of COP9 signalosome complex subunit 5 (Homo sapiens) (Q92905 whole entry, looked up, one chain of several): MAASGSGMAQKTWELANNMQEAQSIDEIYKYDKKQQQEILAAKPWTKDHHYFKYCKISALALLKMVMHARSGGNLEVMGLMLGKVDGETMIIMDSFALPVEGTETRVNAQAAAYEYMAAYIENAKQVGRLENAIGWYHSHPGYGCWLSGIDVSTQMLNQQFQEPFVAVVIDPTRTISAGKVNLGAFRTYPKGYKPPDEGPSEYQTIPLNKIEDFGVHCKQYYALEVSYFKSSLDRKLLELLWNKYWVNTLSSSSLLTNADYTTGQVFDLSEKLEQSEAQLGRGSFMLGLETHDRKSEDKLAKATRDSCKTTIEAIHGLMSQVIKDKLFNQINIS

Assay [6] addresses 72 kDa type IV collagenase (Homo sapiens) (UniProt P08253). As to the kind of experiment: MMP-2 protease inhibition counter-screen, confirmation, counter-screen for CSN deneddylation inhibitor project, biochemical, fluorescence, single concentration (AID 720655;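 active = corrected plate-normalized z-score of 5 or more, or -5 or less, or inhibition of 15% or more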;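 note: plate controls were DMSO wells with enzyme for no effect and buffer wells lacking MMP-2 for full effect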). Particulars: recombinant MMP-2, FRET substrate fluorescence, 60 min; at 16.6 µM.
The target of another assay is Prothrombin (Bos taurus) (UniProt P00735). Description: bovine thrombin inhibition counter-screen, confirmation, counter-screen for CSN deneddylation inhibitor project, biochemical, fluorescence polarization, single concentration (AID 720656;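 active = inhibition at or above a set limit, with a fluorescence interference ratio between 0.5 and a set maximum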). As to conditions: bovine thrombin cleavage of Ub4-pepOG, at 16.6 µM, stronger effect = higher value.
Chain of Prothrombin (Bos taurus) (P00735 whole entry, looked up): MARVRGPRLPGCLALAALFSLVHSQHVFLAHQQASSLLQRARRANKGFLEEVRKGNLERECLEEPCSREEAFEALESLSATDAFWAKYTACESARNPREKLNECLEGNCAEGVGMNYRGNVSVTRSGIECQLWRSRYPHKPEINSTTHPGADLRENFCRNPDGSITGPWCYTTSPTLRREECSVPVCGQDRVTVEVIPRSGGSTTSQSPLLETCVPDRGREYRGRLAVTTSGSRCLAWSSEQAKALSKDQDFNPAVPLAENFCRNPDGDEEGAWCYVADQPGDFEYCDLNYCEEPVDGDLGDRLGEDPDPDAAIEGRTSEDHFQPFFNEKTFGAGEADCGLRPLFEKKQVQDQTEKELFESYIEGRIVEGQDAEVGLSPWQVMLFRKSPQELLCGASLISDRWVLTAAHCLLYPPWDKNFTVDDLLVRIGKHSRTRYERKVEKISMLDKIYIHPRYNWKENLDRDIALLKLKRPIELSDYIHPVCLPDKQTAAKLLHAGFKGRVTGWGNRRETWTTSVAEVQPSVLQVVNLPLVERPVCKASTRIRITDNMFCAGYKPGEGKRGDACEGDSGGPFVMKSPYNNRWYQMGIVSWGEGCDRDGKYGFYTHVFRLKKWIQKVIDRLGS
Assay [7] in a line: Peg3 promoter reporter inhibitors, retest, confirmation, cell-based, HeLa, luciferase reporter, single concentration (AID 602417;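 active = at 20 µM dose, 40% or more inhibition averaged across four replicates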). As to conditions: HeLa PEG-Prom luciferase reporter, luminescence, overnight; at 20 µM; stronger effect = higher value.
Assay [8] concerns the target PEG-3 (UniProt Q6IN02). As to the kind of experiment: Peg3 promoter luciferase inhibitors, potency, dose response, cell-based, HeLa, CREF/GAPDH counter-screen panel (AID 624167). As to conditions: CREF/GAPDH counter-screens; HeLa PEG-Prom luciferase reporter, overnight, run 1, dose range 1, at 100 µM (top of the series) unless noted.
Assay [9] addresses PEG-3 (UniProt Q6IN02). The description is as above. As to conditions: CREF/GAPDH counter-screens; HeLa PEG-Prom luciferase reporter, overnight, run 2, dose range 1, at 100 µM (top of the series) unless noted.

Chain of PEG-3 (Q6IN02 whole entry, looked up): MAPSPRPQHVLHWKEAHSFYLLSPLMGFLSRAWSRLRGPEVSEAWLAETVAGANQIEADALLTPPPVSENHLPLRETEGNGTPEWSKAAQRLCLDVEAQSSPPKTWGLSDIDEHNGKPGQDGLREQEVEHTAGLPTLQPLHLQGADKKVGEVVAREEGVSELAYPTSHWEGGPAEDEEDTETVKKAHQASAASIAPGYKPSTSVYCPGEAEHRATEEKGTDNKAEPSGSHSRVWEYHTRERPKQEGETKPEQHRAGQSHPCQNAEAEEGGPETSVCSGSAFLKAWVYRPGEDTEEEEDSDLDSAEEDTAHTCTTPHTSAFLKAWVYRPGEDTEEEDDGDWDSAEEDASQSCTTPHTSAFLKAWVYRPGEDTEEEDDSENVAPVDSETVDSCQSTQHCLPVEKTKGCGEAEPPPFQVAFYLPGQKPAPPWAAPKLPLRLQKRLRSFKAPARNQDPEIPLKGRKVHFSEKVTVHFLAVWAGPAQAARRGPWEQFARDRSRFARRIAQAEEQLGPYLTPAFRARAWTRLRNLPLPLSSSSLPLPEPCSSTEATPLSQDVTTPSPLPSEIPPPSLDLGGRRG
Chain of 72 kDa type IV collagenase (Homo sapiens) (P08253 whole entry, looked up): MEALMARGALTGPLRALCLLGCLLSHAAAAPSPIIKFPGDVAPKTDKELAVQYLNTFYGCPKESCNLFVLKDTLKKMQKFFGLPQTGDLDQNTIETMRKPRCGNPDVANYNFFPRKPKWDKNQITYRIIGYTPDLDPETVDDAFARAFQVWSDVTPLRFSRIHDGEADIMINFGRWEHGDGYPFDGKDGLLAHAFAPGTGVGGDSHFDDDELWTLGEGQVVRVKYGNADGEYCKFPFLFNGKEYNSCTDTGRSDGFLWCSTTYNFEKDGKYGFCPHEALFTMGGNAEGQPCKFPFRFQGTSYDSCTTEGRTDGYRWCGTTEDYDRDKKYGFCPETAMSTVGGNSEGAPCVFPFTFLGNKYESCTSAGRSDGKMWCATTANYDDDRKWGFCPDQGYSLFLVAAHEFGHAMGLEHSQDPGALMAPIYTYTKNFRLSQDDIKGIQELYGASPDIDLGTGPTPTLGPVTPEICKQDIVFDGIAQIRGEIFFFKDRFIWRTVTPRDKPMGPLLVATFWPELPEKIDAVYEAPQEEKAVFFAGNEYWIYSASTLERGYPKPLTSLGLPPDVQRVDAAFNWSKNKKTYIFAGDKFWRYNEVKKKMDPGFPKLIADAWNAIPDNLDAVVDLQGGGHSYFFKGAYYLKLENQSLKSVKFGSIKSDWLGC

Take `C=CCC[C@H](Cc1ccc(F)cc1)C(=O)OC[C@@H](NC(=O)[C@@H](CC=C)CC(=O)N[C@H](CO)Cc1ccccc1)C(C)(C)C`: the inhibition in assay [1] was 14.6% (inactive). Also, the activation (fluorescence interference) in [2] was 3.46% (inactive).

Regarding `Cc1cc(C)n(-c2nc(SCC(=O)N3CCCC3)c3c4c(sc3n2)CCCC4)n1`, in assay [1], the inhibition is 26.4% (inactive). Moreover, the activation (fluorescence interference) in assay [2] is 8.64% (inactive).

Regarding `Cc1ccsc1/C=N/NC(=O)Cc1cc(=O)[nH][nH]1`, the inhibition in assay [1] is 17.5% (inactive). For the same compound, in [2], the activation (fluorescence interference) was 8.37% (inactive).

In the case of `CCCCCCc1cc2cc(-c3nnc(-c4ccccc4)o3)c(=O)oc2cc1O`, the inhibition in assay [1] was 76% (active). In assay [2], the activation (fluorescence interference) is 7.27% (inactive). Also, the IC50 in assay [3] was > 100 µM (inactive).

As to `Oc1ccc(N=Cc2c(O)ccc3ccccc23)cc1`, in assay [1], the inhibition is 19.4% (inactive). The activation (fluorescence interference) in assay [2] is 0.51% (inactive).

On to `O=C(CN1CCN(S(=O)(=O)c2ccc3ccccc3c2)CC1)NC(=O)NC1CCCCC1`, for which, in [1], the inhibition was 26.3% (inactive). Moreover, in assay [2], the activation (fluorescence interference) is 20% (inactive).

Regarding `CCOc1c(Br)cc(/C=C2\C(=O)N(CCC#N)N=C2C)cc1OC`, in assay [1], the inhibition was 13.1% (inactive). The activation (fluorescence interference) in assay [2] was 1.73% (inactive).

In the case of `O=C1Nc2ccc([N+](=O)[O-])cc2C1=Nc1cccc(CO)c1`, the inhibition in [1] is 39.8% (inactive). Besides, in [2], the activation (fluorescence interference) was -4.07% (inactive).

Consider `c1ccc(CSc2nnc(-c3ccco3)c(-c3ccco3)n2)cc1`, for which, in assay [1], the inhibition is 29.4% (inactive). The activation (fluorescence interference) in assay [2] was 6.26% (inactive).

Regarding `CCCCCCCCCCOC(=O)Cn1c(COc2cccc(OC)c2)[n+](C)c2ccccc21`, the values for the inhibition in assay [1] and in assay [4] were 74.8% (active) and 31.2% (active), respectively. Moreover, in assay [2], the activation (fluorescence interference) is 23% (inactive). The IC50 in [3] was > 100 µM (inactive).

With `COc1ccc2sc(-c3ccccc3OC)c(-c3ccc(OCCN4CCCC4)cc3)c2c1`, in [1], the inhibition was 27.1% (inactive). Also, the activation (fluorescence interference) in assay [2] is 6.49% (inactive).

Consider `COc1ccc(C(CNC(=O)c2ccc(S(=O)(=O)Nc3ccccc3F)cc2)N(C)C)cc1` (stereo unspecified), for which the inhibition in [1] was 43.8% (active). For the same compound, in assay [2], the activation (fluorescence interference) was -0.45% (inactive). In assay [3], the IC50 was > 100 µM (inactive).

With `CCC(C)(C)c1ccc(OCC(=O)N(C)C)c(C(C)(C)CC)c1`, the inhibition in [1] is 17.9% (inactive). In addition, in assay [2], the activation (fluorescence interference) was 8.45% (inactive).

Take `c1ccc2c(CCN3CCNC[C@H]3Cc3cccc4ccccc34)cccc2c1`: the inhibition in assay [1] is 24.8% (inactive). For the same compound, in [2], the activation (fluorescence interference) was 8.34% (inactive).

Turning to `CC(C)CC[n+]1ccn(C2=C([O-])c3ccccc3C(=O)/C2=N\S(=O)(=O)c2ccccc2)c1`, in assay [1], the inhibition was 62.6% (active). The activation (fluorescence interference) in [2] was 5.73% (inactive). Also, in assay [3], the IC50 was > 100 µM (inactive).

Consider `NC[C@H](Cc1ccccc1)NCCc1cc(C(F)(F)F)cc(C(F)(F)F)c1`, for which the inhibition in assay [1] is 17.2% (inactive). In assay [2], the activation (fluorescence interference) is 11.5% (inactive).

Consider `C#CCOCCOCCOCCNc1nc(N2CCN(C(=O)CCCCCCCCCCNC(=O)Cn3cc(CCCCCN)nn3)CC2)nc(N2CCN(C(=O)CCCCCCCCCCNC(=O)[C@H](CO)n3cc(CCCSC)nn3)CC2)n1`, for which, in assay [1], the inhibition was 60.8% (active). For the same compound, in assay [2], the activation (fluorescence interference) was 4.21% (inactive). In addition, in assay [3], the IC50 was > 100 µM (inactive).

`CC1=NN(c2ccc(Cl)c(C(=O)O)c2)C(=O)/C1=C/c1ccc(-c2ccccc2[N+](=O)[O-])o1`: in assay [1], the inhibition is 16.8% (inactive). Also, the activation (fluorescence interference) in [2] is 6.42% (inactive).

`CC(C)c1ccccc1OCC(O)CN(CC(O)COc1cccc2ccccc12)C(C)C` (stereo unspecified): in [1], the inhibition is 16.9% (inactive). Also, in assay [2], the activation (fluorescence interference) was 14.2% (inactive).

Turning to `O=S(=O)(Nc1ccc(O)c2ccccc12)c1ccc(OC(F)(F)F)cc1`, in assay [1], the inhibition was 21.3% (inactive). The activation (fluorescence interference) in assay [2] was -2.71% (inactive).

Turning to `NC(N)=NCCCc1cn(CC(=O)N2CCNCC2)nn1`, the inhibition in assay [1] is 9.2% (inactive). In addition, the activation (fluorescence interference) in assay [2] is -2.11% (inactive).

For `COc1ccc(-c2nc3cc(C)ccn3c2NC2CCCCC2)cc1SC1CCCCC1`, in assay [1], the inhibition is 15.6% (inactive). The activation (fluorescence interference) in [2] was -1.22% (inactive).

`CC(C)Cn1c(N)c(C(=O)NCc2cccs2)c2nc3ccccc3nc21`: the inhibition in assay [1] is 38.4% (inactive); in assay [5], 99.2% (active); in assay [6] it was 1.55% (inactive); with Prothrombin (Bos taurus), -0.76% (inactive). In [2], the activation (fluorescence interference) was 5.03% (inactive).

For the compound `CCCc1c(NC(=O)Nc2ccc(F)cc2)cnn1-c1ccccc1`, in assay [4], the inhibition is 29.3% (active).

Regarding `Cc1cc(C)cc(NC(=O)CSc2ccc(-c3ccccn3)nn2)c1`, the inhibition in assay [4] was 31.7% (active).

On to `COc1ccc(N2C(=O)N3[C@H](c4cccc(C)c4)[C@@H]4C(=O)N(Cc5ccccc5)C(=O)[C@@H]4[C@]3(Cc3ccccc3)C2=O)cc1`, for which the inhibition in assay [4] was 35.6% (active).

As for `Cc1cc(C(=O)CCl)c(C)n1CCc1ccc(Cl)cc1`, the inhibition in assay [4] was 30.7% (active).

With `CCc1ccccc1OCC(=O)Nc1nc(-c2cccnc2)cs1`, the inhibition in assay [4] is 35.6% (active).

In the case of `Cc1c(Cl)c([N+](=O)[O-])nn1Cc1ccc(C(=O)N/N=C\c2cc(Cl)ccc2O)o1`, the inhibition in [4] is 32.4% (active).

Consider `CCn1cc(CN2CCC(C(=O)Nc3cccc(-c4cccc(Cl)c4)c3)CC2)c(C)n1`, for which the inhibition in assay [1] is 12.8% (inactive); in assay [7], 95.8% (active); with PEG-3 [8] it was 98.4%; with PEG-3 [9], 101%. In assay [2], the activation (fluorescence interference) was 5.12% (inactive).
